# Experiments:
# Experiment in all cases: DAPPL (digital affinity profiling via proximity ligation, sequencing); 10 mM Tris-HCl pH 7.5, 50 mM NaCl, 1 mM DTT, 4% glycerol, room temperature, 30 min; GST-TFs on glutathione beads, 16-mer random dsDNA library, 0.1% formaldehyde crosslink after washing; high values mean tight binding
# [1] = biological target: T1, FEV (Homo sapiens, UniProt Q99581 1-238); conditions: protein: recombinant; tags: N-terminal GST; dsDNA, one strand shown
# T1 sequence: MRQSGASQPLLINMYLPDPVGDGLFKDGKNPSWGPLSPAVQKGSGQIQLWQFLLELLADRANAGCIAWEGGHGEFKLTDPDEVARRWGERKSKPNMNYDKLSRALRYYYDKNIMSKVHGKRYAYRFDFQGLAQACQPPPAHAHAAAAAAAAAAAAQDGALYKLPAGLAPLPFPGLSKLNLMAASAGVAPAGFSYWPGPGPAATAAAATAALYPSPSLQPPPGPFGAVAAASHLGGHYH
# In short: (§1)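 In yeast, human transcription factors were expressed with a GST fusion, then pulled down on glutathione beads and given DNA barcodes. Pooled with a tag-only sample, they were exposed to 200 nmole of a 16-mer random double-stranded DNA library (Tris/NaCl/DTT/glycerol buffer, room temperature, 30 min), washed, crosslinked with 0.1% formaldehyde, proximity-ligated using BsaI/T4 ligase for 1 h at 37 °C, PCR-amplified and read on an Illumina NextSeq500. Each hexamer's frequency of reads for a factor, divided by the matching frequency for the tag-only sample, gives the binding signal.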
# [2] = biological target: ETV5 (Homo sapiens, UniProt P41161 1-510); conditions: protein: recombinant; tags: N-terminal GST; dsDNA, one strand shown
# In short: as §1
# [3] = biological target: HSF1 (Homo sapiens, UniProt Q00613 1-529); conditions: protein: recombinant; tags: N-terminal GST; chain copies: 3; dsDNA, one strand shown
# In short: as §1
# [4] = biological target: T2, SPIC (Homo sapiens, UniProt Q8N5J4 1-248); conditions: protein: recombinant; tags: N-terminal GST; dsDNA, one strand shown
# T2 sequence: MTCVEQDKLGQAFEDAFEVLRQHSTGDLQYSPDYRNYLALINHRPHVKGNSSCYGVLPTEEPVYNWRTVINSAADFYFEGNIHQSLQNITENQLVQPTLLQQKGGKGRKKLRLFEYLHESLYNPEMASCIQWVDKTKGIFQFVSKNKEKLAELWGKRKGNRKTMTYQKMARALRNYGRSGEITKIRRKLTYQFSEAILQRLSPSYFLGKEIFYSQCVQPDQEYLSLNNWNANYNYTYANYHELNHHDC
# In short: as §1
# [5] = biological target: ELF4 (Homo sapiens, UniProt Q99607 1-663); conditions: protein: recombinant; tags: N-terminal GST; dsDNA, one strand shown
# In short: as §1
# [6] = biological target: T3, ELK4 (Homo sapiens, UniProt P28324-2 1-405); conditions: protein: recombinant; tags: N-terminal GST; dsDNA, one strand shown
# T3 sequence: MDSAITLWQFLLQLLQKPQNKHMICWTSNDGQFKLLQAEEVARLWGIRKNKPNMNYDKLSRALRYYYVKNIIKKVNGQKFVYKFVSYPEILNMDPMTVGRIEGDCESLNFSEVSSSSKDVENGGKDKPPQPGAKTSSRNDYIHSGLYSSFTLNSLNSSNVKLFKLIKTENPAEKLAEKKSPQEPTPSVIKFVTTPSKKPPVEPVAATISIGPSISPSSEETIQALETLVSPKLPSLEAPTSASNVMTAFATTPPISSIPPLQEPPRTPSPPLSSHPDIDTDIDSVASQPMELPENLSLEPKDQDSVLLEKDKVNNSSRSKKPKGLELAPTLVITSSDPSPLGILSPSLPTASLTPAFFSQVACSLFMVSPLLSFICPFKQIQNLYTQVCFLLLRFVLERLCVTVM
# In short: as §1
# [7] = biological target: T4, ETV2 (Homo sapiens, UniProt O00321 1-342); conditions: protein: recombinant; tags: N-terminal GST; dsDNA, one strand shown
# T4 sequence: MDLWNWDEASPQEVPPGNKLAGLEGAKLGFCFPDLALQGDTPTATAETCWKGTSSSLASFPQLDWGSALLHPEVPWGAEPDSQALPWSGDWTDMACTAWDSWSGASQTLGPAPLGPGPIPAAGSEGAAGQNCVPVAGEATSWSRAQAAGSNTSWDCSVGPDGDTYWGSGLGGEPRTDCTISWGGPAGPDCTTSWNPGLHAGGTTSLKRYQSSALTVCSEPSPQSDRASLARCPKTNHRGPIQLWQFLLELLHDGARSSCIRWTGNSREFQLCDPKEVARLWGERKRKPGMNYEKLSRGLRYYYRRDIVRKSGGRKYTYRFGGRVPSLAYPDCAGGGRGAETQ
# In short: as §1
# [8] = biological target: T5, ELF3 (Homo sapiens, UniProt P78545 1-371); conditions: protein: recombinant; tags: N-terminal GST; dsDNA, one strand shown
# T5 sequence: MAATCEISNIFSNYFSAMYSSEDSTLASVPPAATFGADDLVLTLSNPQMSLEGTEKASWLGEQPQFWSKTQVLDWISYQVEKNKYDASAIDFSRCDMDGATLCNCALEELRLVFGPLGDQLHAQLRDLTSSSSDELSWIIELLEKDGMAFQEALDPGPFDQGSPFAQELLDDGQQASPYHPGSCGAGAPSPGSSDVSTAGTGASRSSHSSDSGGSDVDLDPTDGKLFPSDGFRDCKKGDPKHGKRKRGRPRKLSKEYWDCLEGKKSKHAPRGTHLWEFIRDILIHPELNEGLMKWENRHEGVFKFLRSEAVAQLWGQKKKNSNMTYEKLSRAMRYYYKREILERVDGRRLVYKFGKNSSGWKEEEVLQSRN
# In short: as §1
# [9] = biological target: CRX (Homo sapiens, UniProt O43186 1-299); conditions: protein: recombinant; tags: N-terminal GST; dsDNA, one strand shown
# In short: as §1
# Chain of ELF4 (Q99607 whole entry): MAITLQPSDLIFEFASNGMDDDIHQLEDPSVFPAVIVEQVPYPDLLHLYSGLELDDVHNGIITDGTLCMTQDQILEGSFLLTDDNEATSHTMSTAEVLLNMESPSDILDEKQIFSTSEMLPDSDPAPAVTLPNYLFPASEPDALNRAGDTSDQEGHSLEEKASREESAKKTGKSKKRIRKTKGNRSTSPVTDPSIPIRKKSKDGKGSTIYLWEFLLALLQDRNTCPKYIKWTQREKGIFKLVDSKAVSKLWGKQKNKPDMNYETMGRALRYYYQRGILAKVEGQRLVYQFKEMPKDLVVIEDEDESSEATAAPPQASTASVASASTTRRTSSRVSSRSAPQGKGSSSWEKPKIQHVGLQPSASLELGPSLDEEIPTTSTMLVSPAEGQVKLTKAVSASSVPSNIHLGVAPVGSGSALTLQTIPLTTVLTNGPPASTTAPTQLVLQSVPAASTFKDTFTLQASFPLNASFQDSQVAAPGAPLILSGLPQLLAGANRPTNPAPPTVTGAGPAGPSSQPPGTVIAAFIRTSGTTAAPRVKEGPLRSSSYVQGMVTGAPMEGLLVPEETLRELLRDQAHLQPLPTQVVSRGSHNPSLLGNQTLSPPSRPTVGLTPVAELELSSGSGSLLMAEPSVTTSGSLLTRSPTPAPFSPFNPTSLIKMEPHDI
# Chain of HSF1 (Q00613 whole entry): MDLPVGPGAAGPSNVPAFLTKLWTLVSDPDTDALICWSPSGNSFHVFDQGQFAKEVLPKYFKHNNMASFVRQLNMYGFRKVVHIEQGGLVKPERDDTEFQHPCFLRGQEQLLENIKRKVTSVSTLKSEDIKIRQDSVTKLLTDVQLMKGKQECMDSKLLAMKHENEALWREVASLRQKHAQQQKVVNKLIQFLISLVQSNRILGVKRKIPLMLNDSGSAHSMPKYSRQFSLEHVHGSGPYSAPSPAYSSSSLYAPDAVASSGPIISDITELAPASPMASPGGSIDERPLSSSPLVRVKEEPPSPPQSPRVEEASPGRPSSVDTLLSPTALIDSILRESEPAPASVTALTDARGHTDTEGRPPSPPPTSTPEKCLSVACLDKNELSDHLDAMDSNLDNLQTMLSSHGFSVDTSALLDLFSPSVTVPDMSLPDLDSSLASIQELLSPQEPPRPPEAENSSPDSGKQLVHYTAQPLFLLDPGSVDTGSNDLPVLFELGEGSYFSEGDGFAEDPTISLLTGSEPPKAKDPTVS
# Chain of ETV5 (P41161 whole entry): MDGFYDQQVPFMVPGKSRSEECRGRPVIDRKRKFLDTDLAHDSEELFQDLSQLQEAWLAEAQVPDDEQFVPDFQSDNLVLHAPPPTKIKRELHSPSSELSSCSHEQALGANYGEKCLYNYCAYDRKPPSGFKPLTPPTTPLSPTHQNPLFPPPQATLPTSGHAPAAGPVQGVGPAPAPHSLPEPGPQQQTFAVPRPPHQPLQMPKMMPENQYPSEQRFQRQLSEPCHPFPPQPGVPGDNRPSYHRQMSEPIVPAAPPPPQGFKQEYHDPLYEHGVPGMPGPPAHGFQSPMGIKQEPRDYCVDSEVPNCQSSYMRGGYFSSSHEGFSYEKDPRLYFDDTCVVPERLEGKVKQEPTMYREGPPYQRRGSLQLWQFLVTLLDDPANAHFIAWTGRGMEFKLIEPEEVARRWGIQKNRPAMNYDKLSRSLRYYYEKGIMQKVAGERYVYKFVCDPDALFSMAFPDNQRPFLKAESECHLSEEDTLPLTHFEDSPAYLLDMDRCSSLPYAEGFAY
# Chain of CRX (O43186 whole entry): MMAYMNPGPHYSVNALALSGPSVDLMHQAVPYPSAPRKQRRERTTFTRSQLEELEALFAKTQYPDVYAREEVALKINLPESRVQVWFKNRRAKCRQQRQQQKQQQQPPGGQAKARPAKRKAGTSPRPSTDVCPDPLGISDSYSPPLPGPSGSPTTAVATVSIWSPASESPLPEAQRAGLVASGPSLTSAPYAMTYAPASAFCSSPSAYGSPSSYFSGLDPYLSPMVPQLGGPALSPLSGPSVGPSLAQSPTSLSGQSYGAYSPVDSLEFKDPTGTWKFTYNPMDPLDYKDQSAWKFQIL
sequence,measurement,setting,value
TTTGAT,binding signal,[1],"1.17 fold enrichment (6-mer frequency, TF over GST control)"
same,binding signal,[2],"1.23 fold enrichment (6-mer frequency, TF over GST control)"
same,binding signal,[3],"1.37 fold enrichment (6-mer frequency, TF over GST control)"
same,binding signal,[4],"1.26 fold enrichment (6-mer frequency, TF over GST control)"
same,binding signal,[5],"1.22 fold enrichment (6-mer frequency, TF over GST control)"
same,binding signal,[6],"1.2 fold enrichment (6-mer frequency, TF over GST control)"
same,binding signal,[7],"1.22 fold enrichment (6-mer frequency, TF over GST control)"
same,binding signal,[8],"1.18 fold enrichment (6-mer frequency, TF over GST control)"
same,binding signal,[9],"1.6 fold enrichment (6-mer frequency, TF over GST control)"

# Reference: paper PMC7862700, “An all-to-all approach to the identification of sequence-specific readers for epigenetic DNA modifications on cytosine”
